# Where “and” joins values, the source holds several entries; their conditions need not be identical. Equal values may be shown once. Some structures have more than one record in an assay (separate samples or runs), and their calls can disagree. Calls of active or inactive are those of the source.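 How the source made its calls, unless noted: active means thallium flux through the channel raised or lowered by more than 3 SD from vehicle-only wells, actives on both sides; inactive means the rest.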
# How the values were obtained:
# [1] = test system: Hepatitis C virus NS3 helicase; assay: HCV NS3 helicase inhibitors, primary screen, biochemical, fluorescence polarization, NIH Clinical Collection (AID 743270; call rule not given here); conditions: NS3 helicase binding to Cy5-dT15 DNA, stronger effect = higher value, concentration not given here
# [2] = target: Single-stranded DNA-binding protein (Escherichia coli (strain K12)) (UniProt P0AGE0); assay: E. coli SSB displacement from DNA, counter-screen for HCV NS3 helicase inhibitor project, biochemical, fluorescence polarization, NIH Clinical Collection (AID 743271; in the data active means inhibition above about 28%); conditions: stronger effect = higher value, concentration not given here
# [3] = fluorescence interference in NS3h assay format, artefact control for HCV NS3 helicase inhibitor project, biochemical, NIH Clinical Collection (AID 743272; call rule not given here;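 further: HCV NS3 helicase with a Cy5 labelled single stranded DNA probe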); conditions: fluorescence interference counterscreen, stronger effect = lower value
# [4] = stimulators of nuclear beta-catenin in C2C12, primary screen, imaging, WNT3A-conditioned medium, mouse C2C12, NPC library (AID 1117326; in the data active means nuclear beta-catenin stimulation mostly above about 4.2%, no sharp cut-off; inactive means mostly below about 10%); conditions: stronger effect = higher value
# [5] = stimulators of insulin release from INS-1E, primary screen, cell-based, 5 mM glucose, NPC library (AID 1117329;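 active means compound raises insulin release from rat beta cells at 5 mM glucose, no numeric limit stated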); conditions: rat INS-1E insulin secretion, at 10 µM, stronger effect = higher value
# [6] = growth inhibition of GSK3B-pretreated HCT116 cells – cell-based, CellTiter-Glo, 0.2 to 20 µM (AID 1117336;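 active means compounds lowering colon cancer cell viability after pretreatment blocking the GSK3B kinase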); conditions: HCT116 viability after GSK3B inhibitor, at 20 µM, stronger effect = higher value
# [7] = inhibition of endothelial tube formation, primary screen, imaging, VEGF stimulated, CD31 staining, tube area, NPC library (AID 1117340;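 active means compound that reduces growth-factor-driven endothelial tube area in a mixed cell culture, no cutoff stated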); conditions: VEGF-stimulated ADSC/ECFC co-culture, at 10 µM, stronger effect = higher value
# [8] = glucagon-like peptide 1 release enhancers, primary assay, NCI-H716 cell line, NPC library (AID 1117341;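 active means compound raises GLP1 secretion from the human gut endocrine cells, with no numeric limit stated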); conditions: NCI-H716 cells, at 10 µM, stronger effect = higher value
# [9] = HCT116 colon cancer cell growth inhibition, primary screen, CellTiter-Glo luminescence, NPC library (AID 1117342;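 active means compounds that lower survival of HCT116 colon cancer cells in the luminescence readout, no numeric limit stated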); conditions: at 20 µM (top of the series)
# [10] = CellTiter-Glo luminescent readout of SW480 viability loss, NPC library primary (AID 1117343;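 active means compounds that lower viability of the colon cancer cells in the luminescence readout, with no numeric limit stated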); conditions: CellTiter-Glo luminescence; at 20 µM (top of the series)
# [11] = decreased DLD-1 cellular survival, CellTiter-Glo luminescent readout, NPC compound collection, primary HTS (AID 1117346;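 active means compounds that lower survival of DLD-1 colon cancer cells in the luminescence readout, no cutoff given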); conditions: DLD-1 viability, CellTiter-Glo luminescence; at 20 µM (top of the series)
# [12] = target: 6-phosphogluconate dehydrogenase, decarboxylating (Homo sapiens) (UniProt P52209); assay: 6PGD enzyme inhibitors, primary screen, biochemical, human, recombinant enzyme, NADPH absorbance (AID 1159550;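 active means at least 20% inhibition of 6-phosphogluconate dehydrogenase activity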); conditions: recombinant 6PGD, NADPH absorbance 341 nm; at 10 µM; stronger effect = higher value
# 6-phosphogluconate dehydrogenase, decarboxylating (Homo sapiens), sequence (P52209 whole entry, looked up): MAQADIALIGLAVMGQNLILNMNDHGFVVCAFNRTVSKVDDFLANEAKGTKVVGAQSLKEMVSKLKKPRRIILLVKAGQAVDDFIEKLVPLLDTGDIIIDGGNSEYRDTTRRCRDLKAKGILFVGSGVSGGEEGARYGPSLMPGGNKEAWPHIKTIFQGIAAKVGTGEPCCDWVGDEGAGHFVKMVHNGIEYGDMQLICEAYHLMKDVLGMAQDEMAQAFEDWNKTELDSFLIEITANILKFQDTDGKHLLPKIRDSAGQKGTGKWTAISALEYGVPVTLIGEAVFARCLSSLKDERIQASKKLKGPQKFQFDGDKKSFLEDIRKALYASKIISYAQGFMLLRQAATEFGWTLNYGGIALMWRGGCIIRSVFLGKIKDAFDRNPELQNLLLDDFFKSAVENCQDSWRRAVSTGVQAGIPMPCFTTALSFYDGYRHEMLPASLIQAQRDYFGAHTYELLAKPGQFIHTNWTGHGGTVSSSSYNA
# [13] = differential killing of epithelial or mesenchymal cells, primary screen, imaging, PC-3E GFP, TEM4-18 mCherry, co-culture (AID 1345086;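 active means compounds killing one labelled cell type while sparing the other, by normalised counts and ratio limits, not self-fluorescent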;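 on all read-outs here: cells exposed to compound for 72 h before imaging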;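 on red/green cell ratio (normalised): normalised mesenchymal count divided by normalised epithelial count so high means epithelial killing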); conditions: imaging cell counts, at 1 µM; for red/green cell ratio (normalised): actives lie on both sides, counts scaled to control wells, 1 = unselective
# [14] = survival rescue of mitochondrial mutant cells in low glucose, primary screen, MELAS cybrids, Rieske KO mouse fibroblasts, CellTiter-Glo (AID 1508586;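 active means mean z-score across replicates of 1.96 or higher in either the MELAS or the Rieske mutant cell line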;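 further: z relative to plate mean and SD of compound and empty wells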)
# [15] = target: NAD(+) hydrolase SARM1 (Homo sapiens) (UniProt Q6SZW1); assay: SARM1 TIR NADase inhibitors, cell lysate, NAD-Glo luminescence (AID 1508614;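 active means compound whose remaining NAD level is above about 45 nM, limit read from the data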); conditions: SAM-TIR HEK293T lysate NADase, at 1 µM, stronger effect = higher value
# NAD(+) hydrolase SARM1 (Homo sapiens), sequence (Q6SZW1 whole entry, looked up, the tested form may be a part): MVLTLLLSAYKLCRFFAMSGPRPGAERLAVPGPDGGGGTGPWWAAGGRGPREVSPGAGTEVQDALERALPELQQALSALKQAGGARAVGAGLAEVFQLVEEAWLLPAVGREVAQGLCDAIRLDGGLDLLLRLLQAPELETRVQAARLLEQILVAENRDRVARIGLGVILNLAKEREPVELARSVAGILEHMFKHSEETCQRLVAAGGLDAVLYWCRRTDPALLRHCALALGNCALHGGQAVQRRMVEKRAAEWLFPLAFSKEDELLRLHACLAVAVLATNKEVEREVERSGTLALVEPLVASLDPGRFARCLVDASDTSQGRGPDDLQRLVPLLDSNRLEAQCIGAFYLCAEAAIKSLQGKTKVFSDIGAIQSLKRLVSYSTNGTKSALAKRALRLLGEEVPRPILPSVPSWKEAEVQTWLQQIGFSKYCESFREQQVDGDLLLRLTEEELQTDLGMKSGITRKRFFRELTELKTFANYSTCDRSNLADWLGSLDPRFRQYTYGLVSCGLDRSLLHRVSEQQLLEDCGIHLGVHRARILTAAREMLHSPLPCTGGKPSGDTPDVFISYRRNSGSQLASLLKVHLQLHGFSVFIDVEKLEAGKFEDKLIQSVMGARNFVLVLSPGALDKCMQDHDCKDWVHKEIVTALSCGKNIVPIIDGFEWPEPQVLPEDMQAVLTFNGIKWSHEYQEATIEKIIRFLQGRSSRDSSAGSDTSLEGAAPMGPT
# [16] = target: Mitogen-activated protein kinase 7 (Homo sapiens) (UniProt Q13164); assay: ERK5 transactivation activators in reporter cells, primary screen, cell-based, HTS (AID 1508626;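 active means luciferase signal above three times the same-plate solvent-only control wells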;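 further: luciferase driven by Gal4-ERK5 fusion binding five Gal4 sites before minimal TATA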); conditions: HeLa Gal4-ERK5 transactivation, 18 h, at 5 µM, stronger effect = higher value
# Mitogen-activated protein kinase 7 (Homo sapiens), sequence (Q13164 whole entry, looked up, the tested form may be a part): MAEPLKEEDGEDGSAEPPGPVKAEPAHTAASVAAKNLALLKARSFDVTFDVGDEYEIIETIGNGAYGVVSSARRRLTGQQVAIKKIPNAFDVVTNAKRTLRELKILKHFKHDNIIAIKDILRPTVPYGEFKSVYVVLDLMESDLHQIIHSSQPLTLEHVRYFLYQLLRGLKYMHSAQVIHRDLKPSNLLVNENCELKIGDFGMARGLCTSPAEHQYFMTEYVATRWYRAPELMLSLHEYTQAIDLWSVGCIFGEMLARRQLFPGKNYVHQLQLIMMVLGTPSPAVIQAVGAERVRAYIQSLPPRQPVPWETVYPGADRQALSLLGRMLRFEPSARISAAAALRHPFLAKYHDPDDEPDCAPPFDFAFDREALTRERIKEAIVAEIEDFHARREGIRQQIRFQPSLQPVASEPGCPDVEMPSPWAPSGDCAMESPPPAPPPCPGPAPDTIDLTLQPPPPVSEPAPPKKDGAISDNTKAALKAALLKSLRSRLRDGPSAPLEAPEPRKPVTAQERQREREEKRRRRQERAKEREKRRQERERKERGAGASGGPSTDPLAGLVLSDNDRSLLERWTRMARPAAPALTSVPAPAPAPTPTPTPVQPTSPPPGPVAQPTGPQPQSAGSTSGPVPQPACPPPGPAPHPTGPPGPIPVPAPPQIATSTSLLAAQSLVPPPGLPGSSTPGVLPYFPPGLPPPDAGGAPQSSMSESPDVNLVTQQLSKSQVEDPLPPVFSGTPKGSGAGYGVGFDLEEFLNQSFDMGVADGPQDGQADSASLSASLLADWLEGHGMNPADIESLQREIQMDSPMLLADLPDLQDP
# F380Y = assay: modulators of BK channel variants, profiling panel, selectivity assay, cell-based, U2OS BacMam, thallium flux, beta subunits (AID 1259406); conditions: at 30 µM;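 further: initial slope of Thallos dye fluorescence rise after thallium is added; log ratio against the mean of 0.3% DMSO vehicle wells on the same plate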
# F380Y/beta2Delta = assay: as above; conditions: at 30 µM
# [17] = target: Calcium-activated potassium channel subunit alpha-1 (Homo sapiens) + Leucine-rich repeat-containing protein 26 (Homo sapiens) (UniProt Q12791+Q2I0M4); assay: as above; conditions: F380Y/Slo1WT/gamma1, at 30 µM
# Calcium-activated potassium channel subunit alpha-1 (Homo sapiens) + Leucine-rich repeat-containing protein 26 (Homo sapiens), sequence (Q2I0M4 whole entry, looked up, one chain of several): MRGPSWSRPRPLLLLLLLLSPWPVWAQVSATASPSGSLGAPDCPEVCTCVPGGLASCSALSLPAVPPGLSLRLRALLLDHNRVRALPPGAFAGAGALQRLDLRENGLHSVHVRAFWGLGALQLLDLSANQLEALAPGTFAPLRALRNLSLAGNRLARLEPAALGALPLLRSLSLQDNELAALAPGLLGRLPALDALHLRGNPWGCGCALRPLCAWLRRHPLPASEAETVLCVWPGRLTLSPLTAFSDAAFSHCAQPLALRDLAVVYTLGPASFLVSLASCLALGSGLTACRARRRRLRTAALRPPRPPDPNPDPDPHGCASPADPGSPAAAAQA
# [18] = sensitizers of A549 cells to miR-34 induction, primary screen, imaging, A549 dox-inducible miR-34, nuclei and caspase counts (AID 1347080;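 active means compounds whose cell count with miR-34 switched on is under 0.7 times the count with it off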); conditions: A549 miR-34 inducible, Hoechst nuclei count, 48 h
# [19] = measured here: epithelial PC-3E GFP cell survival
# [20] = measured here: mesenchymal TEM4-18 mCherry cell survival
# [21] = MELAS cybrid survival, CellTiter-Glo 48 h, stronger effect = higher value
# [22] = Rieske KO mouse fibroblast survival, CellTiter-Glo 72 h
smiles,measurement,setting,value
Nc1nc(N)c2nc(-c3ccccc3)c(N)nc2n1,inhibition,[1],7.73% (inactive)
same,inhibition,[2],7.91% (inactive)
same,fluorescence ratio,[3],0.9 (inactive)
same,nuclear beta-catenin stimulation,[4]; at 10 µM,17.3% (inactive)
same,nuclear beta-catenin stimulation,"[4]; stimulation, at 2 µM",4.7%
same,insulin secretion stimulation,[5],-0.7% (inactive)
same,viability decrease,[6],91.2% (active)
same,tube area decrease,[7],10.4% (inactive)
same,GLP1 secretion stimulation,[8],2.6% (inactive)
same,inhibition of viability,[9],83% (active)
same,viability decrease (inhibition),[10],75.8% (active)
same,viability decrease (inhibition),[11],0.75% (inactive)
same,inhibition,[12],13.3% (inactive)
same,red/green cell ratio (normalised),[13],1.25 (inactive)
same,normalised cell number,[13]; [19],1
same,normalised cell number,[13]; [20],1.25
same,z-score,[14]; [21],-0.205 (inactive) and 1.1 (inactive)
same,z-score,[14]; [22],-0.161 and 0.254
same,remaining NAD,[15],10 nM (inactive)
same,luciferase signal,[16],48 AU (inactive)
same,log fold change Tl+ flux,F380Y,0.00573 (inactive)
same,log fold change Tl+ flux,F380Y/beta2Delta,0.0397 (inactive)
same,log fold change Tl+ flux,[17],0.00721 (inactive)
O=C1NC(=O)C(c2ccccc2)(c2ccccc2)N1,inhibition,[1],-2.27% (inactive)
same,inhibition,[2],-2% (inactive)
same,fluorescence ratio,[3],1 (inactive)
same,nuclear beta-catenin stimulation,[4]; at 10 µM,0.1% (inactive)
same,nuclear beta-catenin stimulation,"[4]; stimulation, at 2 µM",0.8%
same,insulin secretion stimulation,[5],-0.3% (inactive)
same,viability decrease,[6],7% (inactive)
same,tube area decrease,[7],-8.6% (inactive)
same,GLP1 secretion stimulation,[8],3.3% (inactive)
same,inhibition of viability,[9],0.15% (inactive)
same,viability decrease (inhibition),[10],45.8% (inactive)
same,viability decrease (inhibition),[11],-0.3% (inactive)
same,inhibition,[12],6.59% (inactive)
same,red/green cell ratio (normalised),[13],0.93 (inactive)
same,normalised cell number,[13]; [19],1.07
same,normalised cell number,[13]; [20],0.99
same,z-score,[14]; [21],2.18 (active) and -0.393 (inactive)
same,z-score,[14]; [22],-1.75 and 0.128
same,remaining NAD,[15],10 nM (inactive)
same,luciferase signal,[16],68 AU (inactive)
same,log fold change Tl+ flux,F380Y,0.0665 (inactive)
same,log fold change Tl+ flux,F380Y/beta2Delta,-0.01 (inactive)
same,log fold change Tl+ flux,[17],-0.0118 (inactive)
OC(CCN1CCCC1)(c1ccccc1)C1CCCCC1 (stereo not drawn),inhibition,[1],-3.18% (inactive)
same,inhibition,[2],-3.53% (inactive)
same,fluorescence ratio,[3],1.03 (inactive)
same,nuclear beta-catenin stimulation,[4]; at 10 µM,4.7% (inactive)
same,nuclear beta-catenin stimulation,"[4]; stimulation, at 2 µM",4.9%
same,insulin secretion stimulation,[5],6.4% (inactive)
same,viability decrease,[6],-95.6% (inactive)
same,tube area decrease,[7],-12.4% (inactive)
same,GLP1 secretion stimulation,[8],3.4% (inactive)
same,inhibition of viability,[9],17.1% (inactive)
same,viability decrease (inhibition),[10],22.1% (inactive)
same,viability decrease (inhibition),[11],10.7% (inactive)
same,inhibition,[12],-21.9% (inactive)
same,red/green cell ratio (normalised),[13],1.05 (inactive)
same,normalised cell number,[13]; [19],0.98
same,normalised cell number,[13]; [20],1.03
same,fold change,"[18]; stronger effect = lower value, cell number ratio, induced over uninduced",0.976 (inactive) and 0.849 (inactive) and 0.894 (inactive)
same,fold change,[18]; measured here: relative caspase fold change +Dox/-Dox,1.12 and 3.13 and 3.87
same,cell count,"[18]; measured here: total cells with miR-34 induction, stronger effect = lower value",10200 and 8600 and 10900
same,cell count,[18]; measured here: total cells without miR-34 induction,10400 and 10100 and 12200
same,z-score,[14]; [21],0.381 (inactive)
same,z-score,[14]; [22],0.369
same,remaining NAD,[15],10 nM (inactive)
same,luciferase signal,[16],44 AU (inactive)
same,log fold change Tl+ flux,F380Y,0.0696 (inactive)
same,log fold change Tl+ flux,F380Y/beta2Delta,0.106 (active)
same,log fold change Tl+ flux,[17],0.011 (inactive)

# Reference: PubChem BioAssay
